Reference: PubChem BioAssay (NCI)
Where “and” joins values, the source holds several entries; their conditions need not be identical. Equal entries are not always repeated. This is part of a sample that, as a whole, favours compounds with a hit. Of some 79,000 tested, about 15% had one in any assay. Values without a mark were called inactive. Calls of active or inactive are those of the source. Rule as the data show it: active = growth inhibition above about 70%; inactive = the rest.

Legend:
[1] = NCI Yeast Anticancer Drug Screen. Data for the rad50 strain (AID 155);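 also: 0% = growth of vehicle-only cultures of the same strain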; conditions: S. cerevisiae rad50 strain growth inhibition, active compounds read high; at 50.0 µM unless noted
Summary of the method: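 Yeast carrying a defined DNA repair defect were exposed to test compounds, and growth was compared with vehicle-treated controls to give percent inhibition.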

[2] = NCI Yeast Anticancer Drug Screen. Data for the mec2-1 strain (AID 157); conditions: S. cerevisiae mec2-1 strain, active compounds read high; at 50.0 µM unless noted
Summary of the method: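 Using mec2-1 yeast: add compound, measure growth, express inhibition versus vehicle-treated cultures.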

[3] = NCI Yeast Anticancer Drug Screen. Data for the sgs1 mgt1 strain (AID 161);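 also: 0% = growth of cultures given vehicle only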; conditions: S. cerevisiae sgs1 mgt1 strain, active compounds read high; at 50.0 µM unless noted
Summary of the method: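 Compounds are added to genetically altered yeast, and growth is compared with cultures given vehicle alone to give percent inhibition.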

[4] = NCI Yeast Anticancer Drug Screen. Data for the cln2 rad14 strain (AID 165);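 also: 0% = growth equal to vehicle treated cultures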; conditions: S. cerevisiae cln2 rad14 strain, active compounds read high; at 50.0 µM unless noted
Summary of the method: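 Yeast strain cln2 rad14, bearing defects in cell cycle control and DNA repair, serves as the test system; values reflect growth inhibition compared with vehicle.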

[5] = NCI Yeast Anticancer Drug Screen. Data for the bub3 strain (AID 167); conditions: S. cerevisiae bub3 mutant strain, active compounds read high; at 50.0 µM unless noted
Summary of the method: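 Compounds were applied to a genetically altered yeast strain carrying a cell-cycle control defect. Growth inhibition was scored against vehicle-treated controls.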

[6] = NCI Yeast Anticancer Drug Screen. Data for the mlh1 rad18 strain (AID 175); conditions: S. cerevisiae mlh1 rad18 strain growth inhibition, active compounds read high; at 50.0 µM unless noted
Summary of the method: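 Steps: expose repair-defective yeast to compound; measure growth; express inhibition against vehicle-treated controls.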

CCNC(=O)CCCC(=O)OC
growth inhibition [1]: 9.75%
growth inhibition [2]: 4.55%
growth inhibition [3]: 18.9%
growth inhibition [4]: 14.6%
growth inhibition [5]: 7.35%
growth inhibition [6]: 2.2%

O=c1[nH][nH]c2ccccc12
growth inhibition [1]: 23.1%
growth inhibition [2]: -11.3%
growth inhibition [3]: 13.1%
growth inhibition [4]: 13.9%
growth inhibition [5]: 8.9%
growth inhibition [6]: 12.2%

NCc1ccc(F)cc1
growth inhibition [1]: 24.9%
growth inhibition [2]: -10.7%
growth inhibition [3]: 32%
growth inhibition [4]: 12.7%
growth inhibition [5]: 2.4%
growth inhibition [6]: 26.5%

CC(=O)NCC(C)NC(C)=O (configuration not stated)
growth inhibition [1]: -16.6% and -6.55%
growth inhibition [2]: -37.4% and -15.4%
growth inhibition [3]: -34.2% and -27.1%
growth inhibition [4]: -6.75% and 7.7%
growth inhibition [5]: -14.8% and -2.45%
growth inhibition [6]: -15.2% and 8.1%

COc1cccc(-c2cc(=O)c3cc(N4CCOCC4)ccc3[nH]2)c1
growth inhibition [1]: -35.9%
growth inhibition [2]: -27.9%
growth inhibition [3]: -22.9%
growth inhibition [4]: -2%
growth inhibition [5]: -40.9%
growth inhibition [6]: -58.2%

O=C(O)CCC(CC(=O)O)C(=O)O (configuration not stated)
growth inhibition [1]: 19.1%
growth inhibition [2]: 4.95%
growth inhibition [3]: 16%
growth inhibition [4]: 13.7%
growth inhibition [5]: 23.9%
growth inhibition [6]: 15.4%

CCCCCCCCCC(=O)N=C(C(N)=O)C(N)=O
growth inhibition [1]: -13.2%
growth inhibition [2]: 18.3%
growth inhibition [3]: 38.5%
growth inhibition [4]: 3.75%
growth inhibition [5]: 1.7%
growth inhibition [6]: 21.8%

O=C1OC(/C=C/c2ccccc2)=NC/1=C\c1ccc2c(c1)OCO2
growth inhibition [1]: -4.95%
growth inhibition [2]: 18.9%
growth inhibition [3]: -16.4%
growth inhibition [4]: -21.1%
growth inhibition [5]: -1.85%
growth inhibition [6]: -19.8%

Cc1ccc(N=C2S/C(=C3/CCC=C3N3CCOCC3)N(c3ccc(Cl)cc3)C2=Nc2ccc(C)cc2)cc1
growth inhibition [1]: -8.9%
growth inhibition [2]: -13.4%
growth inhibition [3]: -14.9%
growth inhibition [4]: -14.6%
growth inhibition [5]: -22.4%
growth inhibition [6]: -28%

O=[N+]([O-])c1cccc(/C=N/Nc2ccc(S(=O)(=O)O)cc2)c1
growth inhibition [1]: 18.6%
growth inhibition [2]: 19.3%
growth inhibition [3]: -1.9%
growth inhibition [4]: 2.5%
growth inhibition [5]: 12.7%
growth inhibition [6]: 39.2%

O=[N+]([O-])c1cc(Cl)ccc1S(=O)(=O)N1CCCc2cc(Cl)ccc21
growth inhibition [1]: 66.2%
growth inhibition [2]: 51.8%
growth inhibition [3]: 64.8%
growth inhibition [4]: 62.1%
growth inhibition [5]: 63.6%
growth inhibition [6]: 62%

NNC(=O)c1nnn(CCc2ccccc2)c1C(=O)NN
growth inhibition [1]: -1.45%
growth inhibition [2]: 3.25%
growth inhibition [3]: -1.15%
growth inhibition [4]: 5.55%
growth inhibition [5]: -9.55%
growth inhibition [6]: -3.9%

Cc1c(Cl)cccc1NC(=O)C(=O)c1c(O)c2ccc(O)cc2oc1=O
growth inhibition [1]: 4.8%
growth inhibition [2]: 1.25%
growth inhibition [3]: -19.1%
growth inhibition [4]: 3.45%
growth inhibition [5]: -15.6%
growth inhibition [6]: 5.35%

CC(C)NC(=O)c1ccc(Cl)cc1Cl
growth inhibition [1]: 26.9%
growth inhibition [2]: 27.9%
growth inhibition [3]: 15.6%
growth inhibition [4]: 10.9%
growth inhibition [5]: 3.7%
growth inhibition [6]: 12%

O=C(Nc1ccc2c(c1)Cc1c(F)cccc1-2)C(F)(F)F
growth inhibition [1]: -4.8%
growth inhibition [2]: -16.4%
growth inhibition [3]: -3.95%
growth inhibition [4]: -7.95%
growth inhibition [5]: 9.45%
growth inhibition [6]: 11.2%

CCCCC1(CC)COC(=O)N(C)C1 (configuration not stated)
growth inhibition [1]: 10.8%
growth inhibition [2]: 4.95%
growth inhibition [3]: 0.65%
growth inhibition [4]: -7.6%
growth inhibition [5]: 18%
growth inhibition [6]: 3%

O=C(NC(CSC(c1ccccc1)(c1ccccc1)c1ccccc1)C(=O)O)OC(c1ccccc1)c1ccccc1 (configuration not stated)
growth inhibition [1]: 91.5% (active)
growth inhibition [2]: 95.6% (active)
growth inhibition [3]: 96.5% (active)
growth inhibition [4]: 89% (active)
growth inhibition [5]: 89.5% (active)
growth inhibition [6]: 96.5% (active)

N#CCCCCCOCCOCCOCCOCCOCCCCCC#N
growth inhibition [1]: 12.8%
growth inhibition [2]: 12.9%
growth inhibition [3]: -10.2%
growth inhibition [4]: 12.7%
growth inhibition [5]: -1.75%
growth inhibition [6]: 18.6%

COC(=O)/C=C(/Sc1nc(Cl)c(Cl)nc1N)C(=O)OC (tested in a mixture with another compound)
growth inhibition [1]: -15.1%
growth inhibition [2]: -6.25%
growth inhibition [3]: 10.7%
growth inhibition [4]: -4.3%
growth inhibition [5]: -29.5%
growth inhibition [6]: -24.6%

CCc1ccc(NS(=O)(=O)c2ccc(OC)cc2)cc1
growth inhibition [1]: 37.9%
growth inhibition [2]: 63.5%
growth inhibition [3]: 80.2% (active)
growth inhibition [4]: 25.9%
growth inhibition [5]: 43.4%
growth inhibition [6]: 75.7% (active)

CC1=Nc2ccccc2S/C1=C(/C)NNS(=O)(=O)c1ccc(C)cc1
growth inhibition [1]: 10.1%
growth inhibition [2]: -0.05%
growth inhibition [3]: 0.25%
growth inhibition [4]: -6.3%
growth inhibition [5]: 7.75%
growth inhibition [6]: 18.1%

C/C(=N\NC(N)=O)C1(O)CCCCC1
growth inhibition [1]: -15.3%
growth inhibition [2]: -26.7%
growth inhibition [3]: -17.3%
growth inhibition [4]: 4.45%
growth inhibition [5]: -19.1%
growth inhibition [6]: -11%

CN1c2ccccc2C2CCCCC21 (configuration not stated)
growth inhibition [1]: 11.6%
growth inhibition [2]: 9.7%
growth inhibition [3]: 2.15%
growth inhibition [4]: -20.2%
growth inhibition [5]: 22.8%
growth inhibition [6]: 4.25%

O=c1oc(-c2ccc([N+](=O)[O-])cc2Cl)nc2ccccc12
growth inhibition [1]: 13.2%
growth inhibition [2]: 23.4%
growth inhibition [3]: 31.1%
growth inhibition [4]: 2%
growth inhibition [5]: 38.6%
growth inhibition [6]: 29.9%

N#Cc1c(-c2ccccc2)c(-c2ccccc2)nn(CCO)c1=O
growth inhibition [1]: 7.35%
growth inhibition [2]: 10.8%
growth inhibition [3]: 20.9%
growth inhibition [4]: -21.8%
growth inhibition [5]: 6.4%
growth inhibition [6]: 46%

CC(C)(CO)C(O)C(=O)NN (configuration not stated)
growth inhibition [1]: -2.8%
growth inhibition [2]: 2.95%
growth inhibition [3]: 8.6%
growth inhibition [4]: -6.25%
growth inhibition [5]: -3.9%
growth inhibition [6]: 3.25%

Cc1nc2c(=O)[nH]c(=O)[nH]c2s1
growth inhibition [1]: -12.6%
growth inhibition [2]: 5.05%
growth inhibition [3]: -4.2%
growth inhibition [4]: -12%
growth inhibition [5]: -7.5%
growth inhibition [6]: -8.6%

CC(=O)Nc1cccc(Br)c1
growth inhibition [1]: -18.1%
growth inhibition [2]: -23.6%
growth inhibition [3]: -18.1%
growth inhibition [4]: -12.8%
growth inhibition [5]: -25.5%
growth inhibition [6]: -19.1%

O=c1n(CC2CO2)c(=O)n(CC2CO2)c(=O)n1CC1CO1 (configuration not stated)
growth inhibition [1]: -8.4% and -1.15%
growth inhibition [2]: 11.6% and 8.65%
growth inhibition [3]: 19.7% and -18.9%
growth inhibition [4]: -25.3% and -6.25%
growth inhibition [5]: 26.1% and -34%
growth inhibition [6]: 28.1% and 2.45%

C[N+]1(Cc2csc(-c3ccc(Cl)cc3)n2)CCOCC1
growth inhibition [1]: 3.15%
growth inhibition [2]: -25.6%
growth inhibition [3]: 10.5%
growth inhibition [4]: 9.35%
growth inhibition [5]: 0.7%
growth inhibition [6]: 4.2%

CC(CC(=O)c1cccc2ccccc12)C(=O)O (configuration not stated)
growth inhibition [1]: 19%
growth inhibition [2]: 3.3%
growth inhibition [3]: 2.85%
growth inhibition [4]: 0.55%
growth inhibition [5]: -10.7%
growth inhibition [6]: 24.3%

Cc1ccc(Cl)cc1NC(=O)c1ccccc1
growth inhibition [1]: 3.45%
growth inhibition [2]: -1.25%
growth inhibition [3]: -8.5%
growth inhibition [4]: -28.9%
growth inhibition [5]: -18.1%
growth inhibition [6]: 14.8%

CC(=O)Nc1cccc(OC(=O)Nc2ccc(F)c(Cl)c2)c1
growth inhibition [1]: 57.6%
growth inhibition [2]: 60.7%
growth inhibition [3]: 71.7% (active)
growth inhibition [4]: 70.7% (active)
growth inhibition [5]: 56.8%
growth inhibition [6]: 82% (active)

COc1cc2c(cc1OC)C(Cl)C(c1ccc(Br)cc1)=C2Cl (configuration not stated)
growth inhibition [1]: 36.9%
growth inhibition [2]: 67.3%
growth inhibition [3]: 72.5% (active)
growth inhibition [4]: 48.3%
growth inhibition [5]: 55.4%
growth inhibition [6]: 32.8%

Cc1ccc(-c2nc3ccc(Cl)cc3[nH]2)cc1
growth inhibition [1]: -10.7%
growth inhibition [2]: 9.1%
growth inhibition [3]: 41.6%
growth inhibition [4]: 17.1%
growth inhibition [5]: 30.1%
growth inhibition [6]: 42.1%

O=P(CSCCO)(c1ccccc1)c1ccccc1
growth inhibition [1]: -23.6%
growth inhibition [2]: -21.9%
growth inhibition [3]: -13.4%
growth inhibition [4]: -6.3%
growth inhibition [5]: -11.9%
growth inhibition [6]: -36.7%

Cc1ccc(O)c(-c2ccnn2-c2ccccc2)c1
growth inhibition [1]: 20.5%
growth inhibition [2]: 33.9%
growth inhibition [3]: 15.1%
growth inhibition [4]: -10.8%
growth inhibition [5]: 5.25%
growth inhibition [6]: 35.8%
